KB-V1 MDR tox = kills drug-selected multidrug resistant KB-V1 cells | KB-V1 MDR cells viability, CellTiter-Glo, 72 h | actives 3.4% (n = 400,000) | Potency, µM (titrated, usually from 46.1 µM), most hits filed as cytotoxic | AID 1347076; also: nearly all actives have a fitted effect of over 60% in size
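Cytotoxicity toward P-gp-expressing KB-V1 cells was determined as loss of CellTiter-Glo luminescence after 72 h at 37 degrees C. Compounds were tested in quantitative HTS format across a concentration range, with curves fitted to normalized data.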
MCF10A rerep = induces DNA re-replication in MCF 10a normal breast cells; actives 2.9% (n = 350,000); Potency, µM (highest dose often 46.1 µM), usual class: activators; MCF 10A DNA re-replication, Hoechst nuclear intensity, 48 h; AID 624296; also: nearly all actives have a fitted effect of over 50% in size
SW480 rereplic = induces DNA re-replication in SW480 colon adenocarcinoma cells | SW480 DNA re-replication, Hoechst DNA content imaging, 48 h | Potency, µM (titrated, usually from 46.1 µM), hits mostly activators | actives 1.8% (n = 340,000); also: nearly all actives have a fitted effect of over 55% in size
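DNA re-replication was detected as more nuclei of elevated Hoechst intensity after 48 hr exposure to compound (23 nL pinned per well of 250 cells).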
HT1080NT lethal = kills 2HG-producing HT-1080-NT fibrosarcoma cells; HT-1080-NT fibrosarcoma viability, CellTiter-Glo ATP luminescence, 48 h; Potency, µM (titrated, usually from 46.1 µM), most hits filed as cytotoxic; actives 1.6% (n = 360,000); AID 686970;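 also: NT is the 2HG producing partner of a matched IDH1 knockdown line; nearly all actives have a fitted effect of over 55% in size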
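Read-out is CellTiter-Glo luminescence after 10 minutes at room temperature, following 48 hours' compound treatment of HT-1080-NT cells (750 cells/well, RPMI, 5% FBS, 37 degrees C).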
KB-3-1 tox = KB-3-1 parental cell cytotoxicity; actives 1.4% (n = 400,000); Potency, µM (highest dose often 46.1 µM), hits mostly cytotoxic; AID 1347075; KB-3-1 viability, CellTiter-Glo ATP luminescence, 72 h; also: nearly all actives have a fitted effect of over 60% in size
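Cytotoxicity measured as CellTiter-Glo luminescence after 72 h at 37 C. Compound titrations were pinned onto drug-naive KB-3-1 parental adenocarcinoma cells grown in DMEM with 10% FBS, and normalized data fitted to concentration-response curves.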
HT1080 IDH1KD tx = toxicity to HT-1080 IDH1 knockdown cells (counter line). HT-1080 IDH1 knockdown viability, ATP luminescence, 48 h. Potency, µM (highest dose often 46.1 µM), most hits filed as cytotoxic. actives 2% (n = 360,000)
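Using the IDH1-knockdown HT-1080 line run in the same batch and compound series as the NT line, viability after 48 h at 37 °C was determined by CellTiter-Glo luminescence and expressed as % activity.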
Hits are given with their value; - = inactive; ? = inconclusive; . = not tested or not shown; [ ] = remark or other dose. In the library only some 7.9% were active in any assay of this set; here they are far more common. Calls follow the shape of the dose curve; as a rule, active = well fitted curve in the direction sought with a large enough effect; inconclusive = small, poorly fitted or top-dose-only effect, or another doubt; inactive = no such curve, though single readings can be large; an effect the other way counts as inactive or inconclusive.

SMILES	KB-V1 MDR tox	MCF10A rerep	SW480 rereplic	HT1080NT lethal	KB-3-1 tox	HT1080 IDH1KD tx
FC(F)(F)c1cnc(N2CCN(C(=S)NCc3ccccc3)CC2)c(Cl)c1	-	?	?	-	?	?
CCOc1cc(/C=N/N=C(\N)c2nonc2N)cc(Br)c1OCc1cccc2ccccc12	?	?	?	23.1µM	?	18.4µM
c1ccc2c(N3CCCCC3)nc(N3CCCCC3)nc2c1	?	-	-	-	?	-
FC(F)(F)c1nnc2c(Sc3ccccc3)nc3ccc(Cl)cc3n12	?	12µM	?	9.2µM	?	-
NC(=O)C1CCN(C(=O)c2ccc(Cl)c(S(=O)(=O)N3CCc4ccccc43)c2)CC1	?	.	.	-	-	-
O=C(CN(Cc1ccccc1)C(=O)CSc1nnc(COc2ccccc2)o1)NC1CCCC1	-	-	-	-	-	-
Cc1ccc(C)c(-n2sc3ccc(F)cc3c2=O)c1	-	?	18.4µM	20.6µM	-	?
COc1c(C(=O)Nc2ccc3[nH]c(=O)[nH]c3c2)cc2ccccc2c1Br	-	11µM	?	-	-	-
CCOC(=O)C1=C(CC)Nc2ccccc2N=C1NC(=O)c1ccc(OC)c(S(=O)(=O)N2CCCCC2C)c1 (stereo unspecified)	?	3.7µM	-	-	-	-
CCOc1ccc(Cl)cc1CNCCCSc1nc(C)cc(C)n1	-	-	?	?	-	-
CCc1ccc(Nc2ccc(S(=O)(=O)N3CCOCC3)cc2[N+](=O)[O-])cc1	23.1µM	-	-	-	-	-
C/C(=N\Nc1ncc(Cl)cc1Cl)c1ccccn1	?	-	-	?	?	0.23µM
COC(=O)[C@]12CCCCC=C1N(CCC1=CCCCC1)C(=O)[C@H](CC(=O)NCc1cccs1)C2	-	.	.	?	?	-
CCOc1ccc2nc(SCC(=O)NNC(=O)c3ccco3)c(C)cc2c1	-	-	-	-	?	-
COc1ccccc1NS(=O)(=O)c1ccc(N/N=C/c2ccccc2OCC(=O)O)c([N+](=O)[O-])c1	-	?	-	-	-	-
COc1ccc(-n2cnnc2SCC(=O)Nc2cccc(S(=O)(=O)N3CCCCC3)c2)cc1	15µM	-	-	-	-	-
Cc1ccccc1C(=O)N1CCC(C(=O)Nc2ccc3c(c2)OCO3)CC1	?	-	-	-	-	-
Cc1ccc(NCc2n[nH]c(=S)n2-c2ccccc2)cc1	-	-	-	-	-	-
CCc1cc(C(=O)Cc2cnn(-c3ccccc3)c2)c(O)cc1O	23µM	?	-	-	-	-
OC(c1ccccc1)(c1nc(-c2csc3ccccc23)cs1)C(F)(F)F (stereo unspecified)	?	.	.	?	-	?
CCOc1ccc2oc(C(=O)N3CCN(Cc4ccccc4)CC3)c(C)c2c1	-	21µM	-	-	-	-
COc1ccc(CCNC(=O)c2ccc3nc(-c4ccco4)c(-c4ccco4)nc3c2)cc1OC	7.3µM	?	?	?	?	?
COCCC(=O)N1CCc2ccc(NC(=O)c3ccc(C(F)(F)F)cc3)cc2C1	-	-	?	?	-	-
S=C1NCCN1CC1CCN(CCCC2CCCC2)CC1	-	-	-	-	-	-
CC(=O)Nc1ccc2nc(-c3cc(C)ccc3C)[nH]c2c1	16µM	.	.	.	?	.
SMILES	KB-V1 MDR tox	MCF10A rerep	SW480 rereplic	HT1080NT lethal	KB-3-1 tox	HT1080 IDH1KD tx
O=C(N/N=C/c1cc(Cl)ccc1O)c1cccnc1	-	?	1.3µM	?	?	?
Cc1cccc(OCCNC(=S)NC(=O)c2cncc(Br)c2)c1	.	-	-	-	.	-
Cc1ccc(S(=O)(=O)N2CCCN(S(=O)(=O)c3ccc4ccccc4c3)CC2)cc1	8.2µM	-	?	-	-	-
COc1ccc(CNC(=O)c2cc3c(s2)-c2c(C)cccc2OC3)cc1	-	.	.	.	-	.
COc1cc(/C=C2\SC(=Nc3ccc(O)cc3)NC2=O)cc(OC)c1OC	-	?	3.26µM	3.66µM	4.61µM	2.91µM
COc1ccc(-c2ccc(C(c3c(C)[nH][nH]c3=O)c3c(C)[nH][nH]c3=O)o2)c([N+](=O)[O-])c1	?	21µM	?	8.2µM	?	26µM
CCN(CC(=O)NCc1cccs1)C(=O)c1cccc(S(=O)(=O)Nc2ccc(C)cc2)c1	-	-	-	-	-	-
CCN(CCNC(=O)CC1Oc2ccccc2NC1=O)c1ccccc1 (stereo unspecified)	-	-	-	-	-	-
O=C(Nc1c(C(=O)NCc2ccco2)cnn1-c1ccccc1)c1cccc(F)c1	9.2µM	-	-	-	-	-
COc1ccc(S(=O)(=O)Nc2cc(C)c(O)c(S(=O)(=O)c3ccccc3)c2)cc1	16.4µM	-	-	-	-	-
COc1ccc(CSc2nnnn2Cc2ccccc2)cc1OC	23.1µM	?	-	-	-	-
COc1cccc(-c2ccc3c(N)c(C(=O)c4ccc(Br)cc4)sc3n2)c1	-	.	.	.	?	.
NC(=O)c1cc(Cc2ccccc2)sc1NC(=O)c1ccco1	9.2µM	?	-	?	?	?
CCOC(=O)Cn1c(=O)n(-c2ccccc2OC)c2nc(-c3ccccc3F)nc(C(N)=O)c21	?	.	.	.	-	.
COc1ccc(-n2c(Cc3cccn3C)nnc2SCC(=O)NCCc2ccccc2)cc1	9.2µM	-	-	-	-	-
CC1(C)CC(=O)C=C(Nc2ccc(O)cc2)C1	-	.	.	-	?	-
Cc1nnc(N2C(=O)c3cccc4c([N+](=O)[O-])ccc(c34)C2=O)s1	-	23µM	?	?	-	?
C/C(=N\NC(=O)c1cccnc1)c1cc(C)oc1C	-	-	21µM	-	-	-
OCC1(Cc2ccc(F)cc2)CCCN(CCCC(F)(F)F)C1 (stereo unspecified)	-	-	?	-	-	-
O=C(Nc1nc(-c2ccccn2)cs1)c1ccc(F)c(S(=O)(=O)N2CCOCC2)c1	?	-	?	?	?	?
CC(=O)Oc1ccc(OC(C)=O)c(SCCCCCN2CCOCC2)c1	-	4.11µM	?	?	-	?
Fc1ccc(-c2[nH]ncc2-c2nnnn2-c2ccccc2)c(F)c1	?	-	-	-	-	-
